According to PubChem BioAssay (NCI):
About 83,000 compounds went through this panel and 20% of them were active in at least one assay; those are over-represented in the sample as a whole.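 In brief: 96-well plates, 48 h treatment, single concentration, percent growth endpoint.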 A number with no mark means an inactive call. Activity calls are given as the source filed them. The calls were made as follows: active = growth percent below 10; inactive = the rest.

The compounds below were run on HL-60(TB) leukemia (assay: NCI-60 one-dose screen, 48 h (100 = growth as untreated, 0 = no growth, -100 = all killed)). Conditions: 10 µM unless noted.
With CCOC(=O)/C=C/C(=O)[C@H](CC(C)C)NC(=O)[C@H](Cc1ccccc1)NC(=O)OCc1ccccc1 the growth was 25.9%.
COc1ccc2c(c1)CC[C@@H]1[C@@H]2CC[C@]2(C)[C@@H](O)C(=O)C[C@@H]12 showed a growth of 108%.
CN1C(=O)N(C)C2(c3ccccc3)n3c(s/c(=C\c4ccccc4)c3=O)=NNC12c1ccccc1 (stereo not given) was tested, and the growth was 90.1%.
Compound CC(=O)NC(O)C(Cl)Cl (stereo not given) has a growth of 105%.
In the case of CCN(CC)CCNc1ccc(CO)c2oc3cc(Cl)ccc3c(=O)c12, the growth is reported as 111%.
Work on N#Cc1ccc(/C=C/c2cn(-c3ccccc3)nc2-c2cccc([N+](=O)[O-])c2)cc1 yielded a growth of 82.4%.
COc1ccc(C(=O)c2cc(C)c(OC)c(C)c2)cc1OC(=O)CCl was tested, and the growth was -43.6% (active).
Cc1oc(-c2ccc(Cl)cc2)nc1C1=NN(C(=O)c2ccncc2)C(c2ccccc2)C1 (stereo not given) gave a growth of 97.7%.
In the case of COc1cc(-c2nn(-c3ccc(NC(=O)c4ccc(Cl)c(Cl)c4)cc3)cc2-c2ccncc2)ccc1Cl, the growth is reported as 33.8%.
COCCn1cc(-c2nc(-c3c[nH]c4ncccc34)cs2)c2ccccc21 gave a growth of 76.9%.
CC(C)(C)c1cc(/C=N/NC(=O)c2ccccc2NC(=O)c2cccs2)c(O)c(C(C)(C)C)c1 showed a growth of 14.1%.
For CCCCCCCCCCC[C@@H](C[C@H]1OC(=O)[C@H]1CCCCCC)OC(=O)[C@@H](CC(C)C)NC=O, the growth was -3.28% (active).
With COc1cc(C(=O)/C=C/c2c(C)n([O-])c3ccc(Cl)cc3[n+]2=O)cc(OC)c1OC the growth was -59.5% (active).
For COC(=O)[C@H](Cc1cn(C)cn1)NC(=O)[C@@H](NC(=O)Nc1cc(C(F)(F)F)cc(C(F)(F)F)c1)C(C)(C)C, the growth was -56.2% [100 µM] (active).
With O=C(O)C(O)C(O)C(=O)O.[NH-]C1CCCCC1[NH-].[Pt+2] (stereo not given) the growth was 104%.
Work on CC(=O)c1sc2sc(C(C)=O)c(C)c2c1C yielded a growth of 90.1%.
N#Cc1c(NC(=O)c2cccs2)[n+]([O-])c2ccc(F)cc2[n+]1[O-] was tested, and the growth was 91.6%.
For CCOC(=O)OCC(=O)[C@@]1(O)CC[C@H]2[C@@H]3CCC4=CC(=O)CC[C@]4(C)[C@H]3[C@@H](O)C[C@@]21C, the growth was 108%.
Work on Cc1cccc(C)c1NC(=O)c1sc2nc3c(cc2c1N)C(=O)CCC3 yielded a growth of 104%.
Compound FC(F)(F)C1=NNC(c2ccc3ccccc3c2)=NN1 has a growth of 101%.
In the case of c1ccc2c(c1)nc(CN1CCOCC1)n1cc(N3CCCC3)nc21, the growth is reported as 83.4%.
For Cc1nn(-c2nc3ccccc3[nH]2)c2c1C(c1ccc(O)cc1)CC(=O)N2 (stereo not given), the growth was 82.1%.
With CCc1nc2ccccc2[nH]1 the growth was 105%.
For O=C(C(Br)C(Br)c1ccccc1)C(Br)C(Br)c1ccccc1 (stereo not given), the growth was -49.7% (active).
With N#Cc1cccc(C2C3=C(COC3=O)N(CCO)c3cc4c(cc32)CCC4)c1 (stereo not given) the growth was -27.2% (active).
Compound CCCCCCCOc1cccc(/C=C2/C(=O)N=C3SCCCN32)c1 has a growth of 95.2%.
COc1cc(/C=C\c2cc(OC)c(OC)c(OC)c2)cc(NS(=O)(=O)c2ccc(Cl)cc2)c1OC was tested, and the growth was -31% (active).
With CCOC(=O)C1=C(C)C(Cl)=N/C1=C\c1[nH]c(Cl)c(C)c1C(=O)OCC the growth was 95%.
N#Cc1c(-c2ccc(F)cc2)c(C#N)c2c(C#N)c(N)nn2c1N was tested, and the growth was 99.7%.
With COc1ccc(-c2nnc(SCC(=O)c3ccccc3)o2)cc1 the growth was 80.5%.
In the case of O=C(CN1CCOCC1)Nc1ccc2ncnc(Nc3ccc(Oc4cccc(F)c4)c(Cl)c3)c2c1, the growth is reported as 84.5%.
In the case of Clc1ccc2c(N3CCN(c4ccnc(NC5CCCCC5)n4)CC3)ccnc2c1, the growth is reported as -13.8% (active).
Compound Cc1ccc(NC(=O)Nc2c(Cl)cccc2Cl)cn1 has a growth of 71.3%.
CCOC(=O)c1c(NC(=O)c2ccc(Cl)cc2)sc2c(CN(C)C)c(O)ccc12 was tested, and the growth was 12.5%.
In the case of COC(=O)c1c(C)nc(Nc2nc3ccccc3s2)nc1-c1ccc(Cl)cc1Cl, the growth is reported as 96.3%.
For CCCCCC/C=C1\CCC(CN2CCCC2)C1=O (stereo not given), the growth was 62.2%.
In the case of COc1cnc2c(c1)C(=O)c1c-2n(CCCNC2=NCCS2)c(=O)c2cc(Cl)ccc12, the growth is reported as -63.8% (active).
For CC(C)C[C@H](NC(=O)Cn1ccc(Nc2ccccc2)cc1=O)B(O)O, the growth was 2.13% (active).
Compound O=C1OC[C@H]2[C@H](c3ccc(O)c(O)c3)c3cc(O)c(O)cc3C[C@H]12 has a growth of 217%.
CC(C)=CC(=O)N[C@@H]1CC2CCC3C(CC[C@@]4(C)C3CC[C@@H]4C(C)N(C)C)[C@@]2(C)C[C@@H]1O (stereo not given in full) was tested, and the growth was -63.8% (active).
